# According to the supplement of paper PMC10037445:
# Over roughly 2,900 compounds, “NF-kB SEAP reporter activity, fold change vs agonist alone” has its median near 0.99; the highest 2% begin near 2.6. The entries come from a sample that favours the highest values as a whole.
# What was measured:
# [1] = test system: RAW-Dual; experiment: NF-kB SEAP reporter activity, fold change vs agonist alone; higher = enhanced NF-kB activity
# Method in brief: (§1)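 Library stock was pin-tooled at 50 nL into 384-well plates of RAW-Dual macrophages (50,000 cells/well, DMEM), followed 1 h later by a PRR agonist, and the cells were kept at 37 °C, 5% CO2. Supernatant collected after 20 hours was read for IRF by QuantiLuc luminescence and for NF-κB by QuantiBlue absorbance at 620 nm. Reporter activity is fold change over agonist-alone wells, and a well counted as cytotoxic when its IncuCyte confluency was below 70% of agonist controls in both mask sets.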
# [2] = test system: RAW-Dual; experiment: NF-kB SEAP reporter activity, fold change vs agonist alone; cytotoxicity flag (confluency mask): not cytotoxic; higher = enhanced NF-kB activity
# Method in brief: as §1
# [3] = test system: RAW-Dual; experiment: NF-kB SEAP reporter activity, fold change vs agonist alone; cytotoxicity flag (confluency mask): cytotoxic (confluency <70% of control); higher = enhanced NF-kB activity
# Method in brief: as §1
# [4] = agonist: ODN 1826 (TLR9) 0.5 ug/mL
# [5] = agonist: Pam2CSK4 (TLR2/6) 0.1 ug/mL
# [6] = agonist: Pam3CSK4 (TLR2/1) 0.1 ug/mL
# [7] = library stock concentration (final ~1000-fold dilution): 10 mM, cytotoxicity flag (confluency mask): not cytotoxic, agonist: Imiquimod (TLR7) […]
# [8] = library stock concentration (final ~1000-fold dilution): 10 mM, cytotoxicity flag (confluency mask): not cytotoxic, agonist: MPLA (TLR4) […]
# [9] = library stock concentration (final ~1000-fold dilution): 10 mM, cytotoxicity flag (confluency mask): cytotoxic (confluency <70% of control), agonist: Imiquimod (TLR7) […]
# [10] = library stock concentration (final ~1000-fold dilution): 10 mM, cytotoxicity flag (confluency mask): cytotoxic (confluency <70% of control), agonist: MPLA (TLR4) […]
compound,measurement,setting,value
Cn1cc(-c2cnn3c(N)c(Br)c(C4CCCNC4)nc23)cn1 (stereo not given),NF-kB SEAP reporter activity,"[1]; library stock concentration (final ~1000-fold dilution): 2 mM, cytotoxicity flag (confluency mask): not cytotoxic, agonist: Imiquimod (TLR7) […]",1.09
same,NF-kB SEAP reporter activity,"[1]; library stock concentration (final ~1000-fold dilution): 2 mM, cytotoxicity flag (confluency mask): not cytotoxic, agonist: MPLA (TLR4) […]",1.35
Cn1cc(-c2cnn3c(N)c(Br)c(C4CCCNC4)nc23)cn1 (stereo not given) (library stock concentration (final ~1000-fold dilution): 2 mM),NF-kB SEAP reporter activity,[2]; agonist: LPS (TLR4) 0.1 ug/mL,1.31
same,NF-kB SEAP reporter activity,[2]; [4],1.04
same,NF-kB SEAP reporter activity,[2]; [5],1.04
same,NF-kB SEAP reporter activity,[2]; [6],1.19
Nc1ccn(C2CCC(CO)O2)c(=O)n1 (stereo not given) (library stock concentration (final ~1000-fold dilution): 10 mM),NF-kB SEAP reporter activity,[2]; agonist: LPS (TLR4) 0.1 ug/mL,0.913
same,NF-kB SEAP reporter activity,[2]; [4],1
same,NF-kB SEAP reporter activity,[2]; [5],0.95
same,NF-kB SEAP reporter activity,[2]; [6],1.15
Nc1ccn(C2CCC(CO)O2)c(=O)n1 (stereo not given),NF-kB SEAP reporter activity,[1]; [7],0.994
same,NF-kB SEAP reporter activity,[1]; [8],0.981
Nc1cc(F)ccc1NC(=O)/C=C/c1cnn(C/C=C/c2ccccc2)c1 (library stock concentration (final ~1000-fold dilution): 10 mM),NF-kB SEAP reporter activity,[2]; agonist: LPS (TLR4) 0.1 ug/mL,0.995
same,NF-kB SEAP reporter activity,[2]; [4],1.12
same,NF-kB SEAP reporter activity,[2]; [5],0.405
same,NF-kB SEAP reporter activity,[2]; [6],0.419
Cn1cc(-c2ccc(S(=O)(=O)n3ccc(/C=C/C(=O)Nc4ccccc4N)c3)cc2)cn1,NF-kB SEAP reporter activity,[1]; [9],1.68
same,NF-kB SEAP reporter activity,[1]; [10],2.37
Nc1cc(F)ccc1NC(=O)/C=C/c1cnn(C/C=C/c2ccccc2)c1,NF-kB SEAP reporter activity,[1]; [7],1.14
same,NF-kB SEAP reporter activity,[1]; [8],1.2
Cn1cc(-c2ccc(S(=O)(=O)n3ccc(/C=C/C(=O)Nc4ccccc4N)c3)cc2)cn1 (library stock concentration (final ~1000-fold dilution): 10 mM),NF-kB SEAP reporter activity,[3]; agonist: LPS (TLR4) 0.1 ug/mL,4.11
same,NF-kB SEAP reporter activity,[3]; [4],3.13
same,NF-kB SEAP reporter activity,[3]; [5],1.14
same,NF-kB SEAP reporter activity,[3]; [6],2.27
COc1cc(C(=O)O)ccc1O,NF-kB SEAP reporter activity,[1]; [7],0.937
same,NF-kB SEAP reporter activity,[1]; [8],1.02
COc1cc(C(=O)O)ccc1O (library stock concentration (final ~1000-fold dilution): 10 mM),NF-kB SEAP reporter activity,[2]; agonist: LPS (TLR4) 0.1 ug/mL,1.06
same,NF-kB SEAP reporter activity,[2]; [4],1.12
same,NF-kB SEAP reporter activity,[2]; [5],1.14
same,NF-kB SEAP reporter activity,[2]; [6],1.16
COCCOc1nc(N)c2[nH]c(=O)n(Cc3ccc(C(=O)O)cc3)c2n1 (library stock concentration (final ~1000-fold dilution): 10 mM),NF-kB SEAP reporter activity,[2]; agonist: LPS (TLR4) 0.1 ug/mL,7.55
same,NF-kB SEAP reporter activity,[2]; [4],2.13
same,NF-kB SEAP reporter activity,[2]; [5],1.46
same,NF-kB SEAP reporter activity,[2]; [6],2.77
CCCCOc1nc(N)c2c(n1)N(Cc1cccc(CN3CCCC3)c1)CC(=O)N2 (library stock concentration (final ~1000-fold dilution): 1 mM),NF-kB SEAP reporter activity,[2]; agonist: LPS (TLR4) 0.1 ug/mL,2.53
same,NF-kB SEAP reporter activity,[2]; [4],1.13
same,NF-kB SEAP reporter activity,[2]; [5],1.17
same,NF-kB SEAP reporter activity,[2]; [6],1.25
COCCOc1nc(N)c2[nH]c(=O)n(Cc3ccc(C(=O)O)cc3)c2n1,NF-kB SEAP reporter activity,[1]; [7],1.8
same,NF-kB SEAP reporter activity,[1]; [8],2.54
CCCCOc1nc(N)c2c(n1)N(Cc1cccc(CN3CCCC3)c1)CC(=O)N2,NF-kB SEAP reporter activity,"[1]; library stock concentration (final ~1000-fold dilution): 1 mM, cytotoxicity flag (confluency mask): not cytotoxic, agonist: Imiquimod (TLR7) […]",1.26
same,NF-kB SEAP reporter activity,"[1]; library stock concentration (final ~1000-fold dilution): 1 mM, cytotoxicity flag (confluency mask): not cytotoxic, agonist: MPLA (TLR4) […]",1.91
Cc1cn(C2CC(O)C(CO)O2)c(=O)[nH]c1=O (stereo not given),NF-kB SEAP reporter activity,[1]; [7],0.952
same,NF-kB SEAP reporter activity,[1]; [8],1.03
Cc1cn(C2CC(O)C(CO)O2)c(=O)[nH]c1=O (stereo not given) (library stock concentration (final ~1000-fold dilution): 10 mM),NF-kB SEAP reporter activity,[2]; agonist: LPS (TLR4) 0.1 ug/mL,1.16
same,NF-kB SEAP reporter activity,[2]; [4],1.03
same,NF-kB SEAP reporter activity,[2]; [5],1.12
same,NF-kB SEAP reporter activity,[2]; [6],1.11
COCCOc1ccc2c(c1)ncn2-c1ccc2cccc(N3CCC(N)CC3)c2n1,NF-kB SEAP reporter activity,[1]; [9],2.77
same,NF-kB SEAP reporter activity,[1]; [10],0.871
